# Assay results: PubChem BioAssay (NCI)
# About 83,000 compounds went through this panel and 20% of them were active in at least one assay; those are over-represented in the sample as a whole.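 48-hour exposure, single concentration, 96-well plates; percent growth endpoint where 0 means no net growth. Active: below 10.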 The source made the active and inactive calls.
# Test system: MDA-MB-468 breast
# Assay: NCI-60 one-dose screen, 48 h (100 = growth as untreated, 0 = no growth, -100 = all killed)
# Conditions: 10 µM unless noted
row,SMILES,growth
1,O=c1oc2ccc(I)cc2c(=O)n1-c1ccc(Br)cc1F,-2.16% (active)
2,CC[C@H]1OC(=O)[C@H](C)[C@@H](O[C@H]2C[C@@](C)(OC)[C@@H](O)[C@H](C)O2)[C@H](C)[C@@H](O[C@@H]2O[C@H](C)C[C@H](N(C)C)[C@H]2O)[C@](C)(O)C[C@H](C)CN(C)[C@H](C)[C@@H](O)[C@]1(C)O,86.7% (inactive)
3,CNC(=O)c1cc(Oc2ccc3c(c2)sc2nc(-c4ccc(Cl)cc4)cn23)ccn1,77.3% (inactive)
4,COc1cccc(CCNc2ncnc3c2ncn3Cc2nnc3c4ccccc4c(Cl)nn23)c1,57.4% (inactive)
5,CC(=O)c1ccc(Br)c([N+](=O)[O-])c1,112% (inactive)
6,COc1cc(OC)c(/C=C/C(=O)c2c(N)cc(OC)cc2OC)c(OC)c1,-17.1% (active)
7,COC(=O)c1cccc(NC(=O)c2ccc(-c3cccc(N)c3)o2)c1,99.7% (inactive)
8,O=S(=O)(NCCNc1nccc(-c2c(-c3ccc(F)c(O)c3)nc3occn23)n1)c1ccc(Cl)cc1,95.6% (inactive)
9,CC1(C(=O)O)CCC(N)(C(=O)O)C1(C)C (stereo not drawn),115% (inactive)
10,CC(/C=N/NC(N)=S)Cc1ccc(C(C)C)cc1 (stereo not drawn),42.1% (inactive)
11,O=S(=O)(Nc1ccc(I)cc1Cl)c1ccc(-c2cnc(C3CC3)o2)cc1,20.1% (inactive)
12,CC1(C)CC[C@]23CC[C@]4(C)[C@H](CC[C@@H]5[C@@]6(C)CC[C@H](N)C(C)(C)[C@@H]6CC[C@]54C)[C@H]2[C@H]1OC3,0.703% (active)
13,O=C1N[C@@H]2[C@@H](O)[C@@H](O)[C@H](O)C[C@H]2c2cc3c(c(O)c21)OCCO3,-27.2% (active)
